Only some compounds are listed: those with a hit (about 21% of all), similar ones and a draw of the others.
CHX counter: affects cycloheximide protein synthesis inhibition readout, counter-screen; cell reporter, cycloheximide protein synthesis inhibition counterscreen; max response, %; 12% of 300,000 active; in the data active = max response mostly above about 13%, no sharp cut-off; inactive = mostly below about 14%; also: read at 38.3 µM for the half of the compounds with a filed dose; 0% is about no effect
Pf growth 48h: inhibits P. falciparum growth in the first generation, 48 h | AID 504832 | P. falciparum luciferase growth in erythrocytes, 48 h | 5.9% of 310,000 active | Potency, µM (doses to about 28.7 µM), for inactives: at the highest dose activity change, negative = inhibition, hits mostly inhibitors; active = well fitted inhibition curve with a large enough effect; inconclusive = small, poorly fitted or top-dose-only effect, or another doubt; inactive = no such curve, though single readings can be large or run the other way; also: potency is read from the fitted curve at half-maximal effect; % is scaled to controls: 0 for no effect and ±100 for the full control effect
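Luminescence readout; reporter = integrated firefly luciferase in P. falciparum. RBC culture at 2% hematocrit, 0.1% parasitemia final, 37 C/5% CO2; decreased signal taken as growth inhibition.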
Pf growth 96h: P. falciparum growth inhibition at 96 hours. P. falciparum luciferase reporter growth, 96 h. Potency, µM (titrated, usually from 28.7 µM), for inactives: top-dose activity change, negative = inhibition, hits mostly inhibitors. 6.9% of 320,000 active; active = well fitted inhibition curve with a large enough effect; inconclusive = small, poorly fitted or top-dose-only effect, or another doubt; inactive = no such curve, though single readings can be large or run the other way; also: potency is read from the fitted curve at half-maximal effect; % is scaled to controls: 0 for no effect and ±100 for the full control effect
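Compounds incubated with erythrocytes infected by luciferase-expressing P. falciparum (2% hematocrit, 0.05% parasitemia final) for 96 hours, 37 C in 5% CO2. Growth inhibition scored as decreased luciferase luminescence.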
NS1 function inh: influenza NS1 inhibition | Potency, µM (top dose mostly 46.1 µM), for the others: at the highest dose activity, positive = more growth | 0.4% of 270,000 active; also: potency is read from the fitted curve at half-maximal effect; actives are rising curves; nearly all actives have a fitted effect of over 50% in size
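OD600 was taken as the measure of yeast growth restored by compound in an NS1-expressing S. cerevisiae strain. Cells had been washed out of glucose medium and diluted 1:100 into galactose -URA medium, pH 6.0.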
Shiga toxin inh: blocks Shiga toxin action in Vero cells; inhibition, % at 38.7 µM; 9.2% of 290,000 active; Vero cells, Shiga toxin protein synthesis inhibition reporter; in the data active = inhibition mostly above about 28%, no sharp cut-off; inactive = mostly below about 43%; also: 0% is about no effect
SARS PLP yeast: inhibitors of SARS-CoV papain-like protease in yeast. S. cerevisiae expressing SARS-CoV PLpro, growth rescue. AID 485353. 0.19% of 330,000 active. Potency, µM (doses to about 32.9 µM), inactives show at the top dose activity, positive = growth rescue, hits mostly activators; also: potency is read from the fitted curve at half-maximal effect; 0% is about no effect; nearly all actives have a fitted effect of over 55% in size
* marks the source's active call; other numbers are inactive results; i = inactive; ? = inconclusive; . = no result shown; [ ] = dose if it differs, or a comment. Unless noted, calls follow the shape of the full dose curve.

SMILES	CHX counter	Pf growth 48h	Pf growth 96h	NS1 function inh	Shiga toxin inh	SARS PLP yeast
COc1ccc(NC(=O)C(NC(=O)OC(C)(C)C)C(C)OCc2ccccc2)cc1 (stereo unspecified)	3.0	0.5%	1.65µM*	5.5%	10.8	-4.0%
CCO[C@H]1OC(C(=O)N2CCN(Cc3ccc4c(c3)OCO4)CC2)=C[C@@H](C2CCCCC2)[C@@H]1CCCO	-1.4	?	4.15µM*	-13.9%	-9.3	0.1%
Cc1ccccc1NC(=O)COc1ccc2c(c1)OC(C)(C)CC2=O	37.6*	78.8%	40.2%	0.5%	33.8*	-0.7%
CC1=CC(C)[C@@H]2COC(c3ccc(O)cc3)[C@H]1C2C (stereo partly specified)	-4.8	?	9.28µM*	-7.1%	-4.1	-0.4%
CCNC(=O)O/N=C1\CCCCC1c1ccc([N+](=O)[O-])cc1[N+](=O)[O-] (stereo unspecified)	-1.2	?	?	-4.2%	37.8	-2.3%
O=C(Nc1ccnn1C1CCN(C2CCCCC2)CC1)c1cccc(F)c1	-3.6	-2.9%	23.0%	-6.8%	7.7	1.9%
CCc1cc2ccc(C)cc2nc1SCC(=O)NC1CCCC1	-7.0	25.9%	?	0.9%	-2.7	-1.9%
CCOC(=O)CC(=O)CSc1nc(-c2cccnc2)ccc1C#N	14.5*	10.4µM*	.	-24.1%	15.1	-8.7%
CC1CCc2cc(F)cc3c(O)c(C(=O)NCCN(C)C)c(=O)n1c23 (stereo unspecified)	-3.4	0.0%	9.28µM*	0.3%	-3.3	0.0%
COc1ccc(COc2ccc3c(C)cc(=O)oc3c2)cc1	66.6*	209.5%	?	-3.2%	133.7*	-0.2%
Cn1cnnc1SCC(=O)Nc1ccc2c(c1)CCC2	15.3*	54.3%	1.2%	-11.4%	35.4*	7.9%
Cc1cc(NC(=O)CSc2nc(-c3ccccc3Cl)nc3c2c(=O)n(C)c(=O)n3C)no1	12.1	5.4%	7.5%	.	-15.9	1.5%
O=C(Nc1ccc(Cl)cn1)c1ccccc1SCc1ccccc1	5.8	-17.7%	0.0%	-13.9%	20.8	-2.4%
CCC(O)(CC)C(=O)NN(C(=O)CCl)c1ccccc1	1.1	?	5.22µM*	-7.1%	5.3	16.6%
O=C(CN(Cc1ccco1)C(=O)c1cccc(F)c1)Nc1ccccc1C(F)(F)F	.	-18.9%	?	.	.	2.8%
Cc1ccc2nsnc2c1NC(=O)COc1ccccc1F	-1.8	-2.8%	?	-0.7%	-2.4	0.6%
CC/C(=N\NC(=O)c1ccccc1O)c1c(O)n(C2CCCCC2)c(=O)[nH]c1=O	23.4*	?	11.7µM*	-7.6%	51.6*	-4.3%
CC(C)CNC(=S)N(CCCO)Cc1cc2cc3c(cc2[nH]c1=O)OCO3	6.3	112.4%	-24.8%	-1.4%	-19.5	8.5%
CCOc1ccc(CN2CCN(CCCc3ccccc3)CC2CCO)cc1 (stereo unspecified)	-2.4	-0.6%	2.7%	-2.9%	-5.5	0.8%
CCCCC[C@H]1CN(Cc2ccccc2)C(=O)[C@@H]1CC(=O)NCc1ccccc1	-2.3	-6.0%	?	-69.5%	-3.4	-0.3%
COc1cc(/C=N/NC(=O)c2cc(C3CC3)[nH]n2)cc(OC)c1OC	-2.8	-10.1%	-13.2%	5.3%	-7.3	-9.0%
CN(C)C(CNc1ccc([N+](=O)[O-])cc1C#N)c1ccccc1 (stereo unspecified)	-6.0	1.9%	11.9%	.	-10.7	0.6%
Cc1cc(C)cc(-n2ccnc2SCC(=O)O)c1	0.9	i	171.6%	6.9%	-5.0	0.4%
O=C(Nc1ccc2c(c1)Cc1ccccc1-2)c1ccco1	45.1*	13.1%	.	-61.6%	141.5*	-41.8%
Cc1nnnn1CC(=O)Nc1ccccc1[N+](=O)[O-]	1.7	20.3%	-11.1%	0.8%	-1.3	5.9%
CC(C)NC(=O)c1ccc(-n2c(=S)[nH]c3ccccc3c2=O)cc1	-1.7	-1.8%	55.4%[5.75 µM]	.	2.0	-0.5%
Cc1ccccc1OCC(=O)N/N=C/c1cccc(Oc2ccc([N+](=O)[O-])cc2[N+](=O)[O-])c1	-1.0	-22.5%	1.31µM*	18.6%	-3.1	-6.5%
O=C1C2C3C=CC(C4CC34)C2C(=O)N1/N=C/c1ccc(-c2ccc(F)cc2[N+](=O)[O-])o1 (stereo unspecified)	31.0*	.	4.65µM*	-1.5%	14.5	16.0%
COc1ccc(N=Cc2c(O)n(Cc3cccs3)c(=O)[nH]c2=O)cc1	-2.2	13.4%	0.7%	-3.5%	-12.7	-0.1%
